Screening data: PubChem, NMMLSC
Most compounds without a hit are left out; they make up all but 2.2% or so of the library.
MEKK2 mut-MEK5: signal of MEK5 binding to mutant human MEKK2 PB1 domain | bead flow cytometry, Alexa488-MEK5 binding to MEKK2 mutant | percent response, % at 10 µM | 290,000 tested, 0.35% active | AID 1530; in the data active = percent response above about 24%, passing the limit was not always enough
VLA-4 inh: inhibition in a human VLA-4 binding assay; VLA-4 expressing cells, ligand binding flow cytometry; AID 2557; 330,000 tested, 0.2% active; inhibition, % (about 7 µM as worked out from the volumes in the protocol); in the data active = inhibition above about 50%
MEKK3 PB1 HTS: MEKK3-MEK5 PB1 interaction, increase or decrease; Q99759; bead-based flow cytometry, Alexa488-MEK5 binding to MEKK3; actives lie on both sides; 0 = blocked by unlabeled MEK5, 100 = vehicle; binding response (% of control), % at 10 µM; 290,000 tested, 1.4% active;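 active = binding response more than 3 SD above or below the average of its plate-row segment, actives on both sides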;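 note: Alexa488 bead fluorescence after subtracting the streptavidin-only scavenger bead signal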
Target sequence (Q99759 whole entry, looked up): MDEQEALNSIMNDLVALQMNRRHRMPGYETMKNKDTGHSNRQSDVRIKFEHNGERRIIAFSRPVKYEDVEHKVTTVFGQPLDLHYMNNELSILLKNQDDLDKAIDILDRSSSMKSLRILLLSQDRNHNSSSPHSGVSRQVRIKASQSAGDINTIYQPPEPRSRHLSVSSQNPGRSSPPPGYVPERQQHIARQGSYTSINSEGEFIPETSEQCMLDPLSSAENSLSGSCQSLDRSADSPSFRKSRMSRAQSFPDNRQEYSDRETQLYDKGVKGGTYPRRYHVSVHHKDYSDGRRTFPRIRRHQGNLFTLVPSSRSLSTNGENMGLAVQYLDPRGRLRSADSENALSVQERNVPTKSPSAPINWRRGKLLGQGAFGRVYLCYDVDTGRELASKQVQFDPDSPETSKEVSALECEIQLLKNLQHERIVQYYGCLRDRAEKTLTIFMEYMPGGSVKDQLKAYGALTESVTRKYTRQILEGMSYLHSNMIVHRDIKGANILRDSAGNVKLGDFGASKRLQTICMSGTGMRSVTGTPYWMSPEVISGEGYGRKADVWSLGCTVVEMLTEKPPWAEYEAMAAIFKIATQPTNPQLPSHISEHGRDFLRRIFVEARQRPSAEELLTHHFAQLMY
MEKK2wt PB1 HTS: raises or lowers MEK5 binding to wildtype human MEKK2 PB1 domain; Q9Y2U5; bead flow cytometry, Alexa488-MEK5 binding to MEKK2 WT; actives lie on both sides; binding response (% of control), % at 10 µM; 290,000 tested, 1.1% active; in the data active = binding response below about 67% or above about 130%
VLA-4 allo CP: confirmation of allosteric modulators of human VLA-4 integrin; shares compounds with VLA-4 inh; U937 cells, HUTS-21 LIBS mAb binding, flow cytometry; LDV ligand present at threefold Kd; inhibition, % at 6.7 µM; 1,300 tested, 2% active; in the data active = inhibition above about 40%;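 note: 0% = ligand without compound and 100% = no ligand background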
* = called active by the depositor; . = no result given; ! = a repeat was not active.

SMILES	MEKK2 mut-MEK5	VLA-4 inh	MEKK3 PB1 HTS	MEKK2wt PB1 HTS	VLA-4 allo CP
O=C(Cn1cc(C(=O)C2CC2)c2ccccc21)NC1CCCC1	-3	58*	95	90	-4
COc1ccc2nc(/C(C#N)=C\c3ccc(Oc4ccc([N+](=O)[O-])cn4)cc3)[nH]c2c1	0	-10	90	98	.
COC(=O)CC1C(=O)NCCN1C(=S)Nc1ccccc1Cl (centres undefined)	-4	53*	99	94	2
NC(=O)[C@H]1CC2(CC(c3cccc(NC(=O)[C@H]4CCC(=O)N4)c3)=NO2)CN1C(=O)c1ccccc1 (some centres undefined)	-5	51*	89	101	6
Nc1ncnc2nc[nH]c12	4	58*!	103	107	-9
Cc1ccc2c(c1)[C@@H]1[C@H](CO2)[C@H](c2ccccc2)[C@@]2(C)C(=O)N[C@H](C)C(=O)N12	.	-5	.	.	.
Cc1ccc(S(=O)(=O)NCCn2cnc([N+](=O)[O-])n2)cc1	-1	8	99	94	.
COc1ccccc1/C=C/C=N/NC(=O)c1cccs1	-17	11	90	96	.
CCOc1ccc(-c2nnc3ccc(SCC(=O)N4CCCCC4)nn23)cc1	8	18	103	108	-1
CCCCN(C)C(=O)C(Cc1ccccc1)NS(=O)(=O)c1ccc2c(c1)CCC(=O)N2 (centres undefined)	6	54*	116	115	-2
O=C(CSc1nccn1-c1cccc(Cl)c1)NO	0	-3	100	99	.
CCn1nc(C)cc1-c1nnc(Sc2ncc([N+](=O)[O-])s2)n1C	3	-20	95	103	.
CCC(=O)Nc1ccccc1C(=O)OCc1ccc(C(=O)c2ccccc2)cc1	3	1	107	109	.
CCOc1ccccc1N1Cc2cc(C)c(C)cc2C1	4	-11	96	92	.
CCOCCCNC(=O)/C(C#N)=C/c1ccc(Cl)c([N+](=O)[O-])c1	4	59*	108	103	36
CN(C(=O)COC(=O)c1ccc2c(c1)OCO2)C1CCS(=O)(=O)C1 (centres undefined)	-9	93*	93	93	0
O=C(NCc1ccccc1)c1nncc(-c2ccccc2)n1	.	7	.	.	.
O=C(NC(=S)NCc1ccc(-c2nc3ccccc3s2)cc1)c1ccco1	7	45	95	113	2
Cc1cccc(N2CCN(C(=O)c3ccc(Cl)c(NC4=NC5CS(=O)(=O)CC5S4)c3)CC2C)c1 (centres undefined)	2	-14	100	104	-6
COC(=O)C(C)Sc1nc2c(c(=O)n(C)c(=O)n2C)n1CCC(C)C (centres undefined)	-5	8	99	97	.
COc1ccc(C(=O)N2CCC(C(=O)N3CCN(Cc4ccccc4)CC3)CC2)cc1	2	0	97	100	.
O=C(N/N=C/c1ccncc1)c1ccccc1[N+](=O)[O-]	6	4	99	105	.
CN1C(=O)Cc2cc(S(=O)(=O)Nc3ccc(N4CCOCC4)cc3)ccc21	-3	11	97	96	4
COc1ccc(NS(=O)(=O)c2ccc(N3CC(O)=C(c4ccccc4)C3=N)cc2)cc1	13	-6	103	104	.
C=CCn1c(SCC(=O)Nc2c(C)n(C)n(-c3ccccc3)c2=O)nc2scc(-c3ccccc3)c2c1=O	-5	8	99	95	.
CN1CCC(=O)N([C@H](CSc2ccccc2)Cc2ccccc2)CC1	7	15	102	98	.
Clc1ccc(CSc2nncn2-c2ccccn2)cc1	0	60*	99	96	2
Cn1cc(C(=O)N/N=C/C=C/c2ccccc2)ccc1=O	1	45	99	104	7
COc1ccc(/C=N/NC(=O)CCc2n[nH]c(=O)[nH]c2=O)cc1O	-1	45	102	99	2
COC(=O)c1ccc(CNC(=O)COC(=O)c2ccccc2-c2ccccc2)cc1	.	-4	.	.	.
